Experimental data taken from a collection of fitness landscapes (doi:10.1126/science.1257360).
In all, about 140,000 sequences were measured (“enrichment ratio after two sorts for PhoP signalling”: median about 0, highest 2% from about 11 on). This excerpt belongs to a sample that is enriched for the highest values.

B1: PhoQ; a variant is named by its letters at X, in order, P23837 (parent)
chain: MKKLLRLFFPLSLRVRFLLATAAVVLVLSLAYGMVALIGYSVSFDKTTFRLLRGESNLFYTLAKWENNKLHVELPENIDKQSPTMTLIYDENGQLLWAQRDVPWLMKMIQPDWLKSNGFHEIEADVNDTSLLLSGDHSIQQQLQEVREDDDDAEMTHSVAVNVYPATSRMPKLTIVVVDTIPVELKSSYMVWSWFIYVLSANLLLVIPLLWVAAWWSLRPIEALAKEVRELEEHNRELLNPATTRELTSLVRNLNRLLKSERERYDKYRTTLTDLTHSLKTPLXXLQXXLRSLRSEKMSVSDAEPVMLEQISRISQQIGYYLHRASMRGGTLLSRELHPVAPLLDNLTSALNKVYQRKGVNISLDISPEISFVGEQNDFVEVMGNVLDNACKYCLEFVEISARQTDEHLYIVVEDDGPGIPLSKREVIFDRGQRVDTLRPGQGVGLAVAREITEQYEGKIVAGESMLGGARMEVIFGRQHSAPKDE

Variants of: B1
Assay: enrichment ratio after two sorts for PhoP signalling (ratio (wild type AVST 3.29)); higher = more functional
Details: with PhoP (E. coli)

Row | Variant | enrichment ratio
1 | MGWA | ≤ 0.25
2 | MGHI | 19.7
3 | MGYD | ≤ 0.25
4 | TGHL | 7.55
5 | MGHL | 19.3
6 | MGYS | 12.2
7 | MGDR | ≤ 0.25
8 | MGYI | 13.6
9 | GGHL | ≤ 0.25
10 | MGHF | 0.887
11 | MGYK | ≤ 0.25
12 | TGYS | 1.45
13 | EVSV | ≤ 0.25
14 | VKDT | ≤ 0.25
15 | DASS | ≤ 0.25
16 | QDGG | ≤ 0.25
17 | GYTL | ≤ 0.25
18 | TATL | 16.3
19 | FSTL | 4.4
20 | TVTL | 15.2
21 | KATL | ≤ 0.25
22 | SPTL | ≤ 0.25
23 | RYTL | ≤ 0.25
24 | TYTL | 15.2
25 | NITL | ≤ 0.25
26 | KSTL | ≤ 0.25

Row | Variant | enrichment ratio
27 | TMTL | 20.9
28 | NATL | ≤ 0.25
29 | AVIL | 1.98
30 | LGEK | ≤ 0.25
31 | DFEL | ≤ 0.25
32 | FLSP | ≤ 0.25
33 | RASH | ≤ 0.25
34 | NGTL | ≤ 0.25
35 | GGTL | 5.81
36 | CITL | ≤ 0.25
37 | TGTL | 13.5
38 | CFTL | 15.7
39 | CMTL | ≤ 0.25
40 | FIIG | ≤ 0.25
41 | YFRE | ≤ 0.25
42 | AILE | 2.65
43 | HKLE | ≤ 0.25
44 | MKLE | ≤ 0.25
45 | AHLE | 12.9
46 | NHLE | ≤ 0.25
47 | YELE | 13.8
48 | YALE | 14.7
49 | YEVE | ≤ 0.25
50 | KALE | ≤ 0.25
51 | FTLE | 5.91
52 | TKLE | 12.7

Row | Variant | enrichment ratio
53 | QPLE | ≤ 0.25
54 | PLTV | ≤ 0.25
55 | YFSG | ≤ 0.25
56 | RYRE | ≤ 0.25
57 | SNND | ≤ 0.25
58 | GKDT | ≤ 0.25
59 | PQNK | ≤ 0.25
60 | KRMQ | ≤ 0.25
61 | MEMS | 63.4
62 | AIMG | 6.65
63 | MKMS | ≤ 0.25
64 | MEMV | 14.8
65 | MTHV | ≤ 0.25
66 | AKMG | 18.6
67 | MKMV | ≤ 0.25
68 | MEMW | ≤ 0.25
69 | YYHV | ≤ 0.25
70 | ADMG | ≤ 0.25
71 | KKMS | ≤ 0.25
72 | MEHV | 14.3
73 | VCGT | ≤ 0.25
74 | VPIR | ≤ 0.25
75 | IAQH | ≤ 0.25
76 | SNQM | 9.41
77 | RNTT | ≤ 0.25
78 | NFHF | ≤ 0.25

Row | Variant | enrichment ratio
79 | RATT | ≤ 0.25
80 | RPPR | ≤ 0.25
81 | QKLG | ≤ 0.25
82 | PTLR | ≤ 0.25
83 | NSHF | ≤ 0.25
84 | MEMG | 12.8
85 | VEMV | 27.4
86 | MEVG | 4.29
87 | VEMG | 6.39
88 | VEKK | ≤ 0.25
89 | MKMG | ≤ 0.25
90 | LQGT | ≤ 0.25
91 | RYHM | ≤ 0.25
92 | FHIH | ≤ 0.25
93 | PDKA | ≤ 0.25
94 | SVGD | ≤ 0.25
95 | SVGW | 14.4
96 | SRGW | 2.5
97 | KYGW | ≤ 0.25
98 | SYGW | ≤ 0.25
99 | SIGW | 11.7
100 | SVHW | ≤ 0.25
101 | SCGW | 20.5
102 | SQGW | ≤ 0.25
103 | TMAH | 1.31
104 | NNEC | ≤ 0.25

Row | Variant | enrichment ratio
105 | VWTE | ≤ 0.25
106 | RHES | ≤ 0.25
107 | IKSM | ≤ 0.25
108 | WYNQ | ≤ 0.25
109 | MFWL | ≤ 0.25
110 | TAEM | 25.7
111 | TATI | 5.19
112 | KANE | ≤ 0.25
113 | KAAM | ≤ 0.25
114 | TAGE | ≤ 0.25
115 | LQEM | ≤ 0.25
116 | TATM | 27
117 | TANE | 18.3
118 | YATM | ≤ 0.25
119 | TAAM | 13.6
120 | TARM | ≤ 0.25
121 | IAEM | ≤ 0.25
122 | LGLR | ≤ 0.25
123 | IPIH | ≤ 0.25
124 | IDYN | ≤ 0.25
125 | LPTD | ≤ 0.25
126 | HEFY | ≤ 0.25
127 | DTSM | ≤ 0.25
128 | TACK | 11.6
129 | YANM | 0.317
130 | TAGL | 12.4

Row | Variant | enrichment ratio
131 | TAPM | ≤ 0.25
132 | TANM | 19.5
133 | TAWM | 9.41
134 | NAGL | ≤ 0.25
135 | TANS | 11.9
136 | KAGL | ≤ 0.25
137 | TANL | 10
138 | TANK | ≤ 0.25
139 | KANM | ≤ 0.25
140 | ERPF | ≤ 0.25
141 | TCLM | 1.01
142 | EGYT | ≤ 0.25
143 | LDPK | ≤ 0.25
144 | DMWR | ≤ 0.25
145 | EPFH | ≤ 0.25
146 | QHGK | ≤ 0.25
147 | DCLA | ≤ 0.25
148 | YSEC | ≤ 0.25
149 | YANA | ≤ 0.25
150 | TAGD | 9.3
151 | TAGM | 13.2
152 | TACM | 12.4
153 | NWCM | ≤ 0.25
